Source: PubChem BioAssay
A selection: hits, their analogues and other compounds. The true share with any hit is near 2%.
Bim-Mcl-1: disrupts Bim peptide binding to human Mcl-1 | AID 1009 | hit rate 0.1% among 190,000 | inhibition, % at 10 µM | Bead-based flow cytometry, Bim peptide-Mcl-1 binding | Q07820; in the data active means inhibition above about 40%;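 further: 0% = no compound tracer wells and 100% = peptide blocker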
Target sequence (Q07820 whole entry, looked up): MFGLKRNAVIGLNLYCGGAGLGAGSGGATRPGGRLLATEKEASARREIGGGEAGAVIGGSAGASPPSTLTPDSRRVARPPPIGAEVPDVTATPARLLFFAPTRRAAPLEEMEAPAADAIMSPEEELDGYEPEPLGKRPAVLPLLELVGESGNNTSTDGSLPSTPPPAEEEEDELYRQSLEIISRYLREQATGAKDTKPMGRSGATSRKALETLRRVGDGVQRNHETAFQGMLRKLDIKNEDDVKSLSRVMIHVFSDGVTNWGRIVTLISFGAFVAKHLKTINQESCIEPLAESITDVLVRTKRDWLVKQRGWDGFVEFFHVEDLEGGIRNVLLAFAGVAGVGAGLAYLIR
MCL1-BIM inh: disrupts human MCL1 binding to BIM-BH3 peptide; Q07820; GST-MCL1 / FITC-Bim-BH3 fluorescence polarization; inhibition, % at 10.9 µM; hit rate 0.68% among 320,000; AID 2057;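 active means inhibition above the mean inhibition of all tested compounds plus 3 SD, set per campaign, cut at about 40% in these data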;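 further: 0% = DMSO wells and 100% = unlabeled Bim-BH3 peptide control; higher means more loss of mP so more displacement of Bim peptide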
Mcl1-Noxa inh: Mcl-1/Noxa interaction inhibition | Q07820 | TR-FRET Mcl-1/Noxa peptide binding, 2 h | inhibition, % at 21.7 µM | hit rate 1.5% among 220,000;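 active means compounds that cut the protein-peptide binding signal by more than 50% relative to plate controls in a single-dose test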;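 further: His-tagged Mcl-1 with rhodamine Noxa BH3 peptide and terbium anti-His antibody; 0% = Mcl-1 plus Noxa peptide wells and 100% = peptide-only wells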
Mcl1-Bid inh: disrupts binding of human Mcl-1 to Bid peptide | Q07820 | hit rate 0.97% among 220,000 | AID 1021 | inhibition, % at 21.7 µM | TR-FRET Mcl-1/Bid-Dy647 peptide binding, 1536-well;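 active means compounds that cut the binding signal by more than half at the single screening dose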;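 further: His-tagged Mcl-1 with europium anti-His antibody binding Bid BH3 peptide; 0% = Mcl-1 plus peptide wells and 100% = peptide-only wells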
* = called active by the depositor; x = no result given; ! = repeats disagree.

SMILES	Bim-Mcl-1	MCL1-BIM inh	Mcl1-Noxa inh	Mcl1-Bid inh
Cc1cccc(NC(=O)c2ccc(C)c(S(=O)(=O)N3CCCCC3)c2)n1	x	-5	x	x
O=C1NC2=C(C(=O)CCC2)C(c2ccccc2[N+](=O)[O-])N1 (stereo unspecified)	x	51*	x	x
N/C(=N\N=C/c1ccc(F)cc1)N/N=C\c1ccc(F)cc1	x	12	x	x
CCN1CCC(NCCc2ccc(F)cc2)CC1	x	10	x	x
O=C1NCCCC2c3cc(O)c4ccccc4c3OC12N1CCCCC1 (stereo unspecified)	5	57*	78*	0
O=C(/C=C/c1ccco1)c1ccc(NC(=O)C23CC4CC(CC(C4)C2)C3)cc1	-4	-9	60*	31
COc1ccc(NS(=O)(=O)c2cccs2)cc1S(=O)(=O)N1CCCCC1	x	-4	x	x
COc1ccc(OC)c(NC(=O)CSc2nc3ccccc3c(=O)n2CC2CCCO2)c1 (stereo unspecified)	x	7	x	x
CC1CC(C)CN(C(=O)C2CCN(S(=O)(=O)c3cccc4cccnc34)CC2)C1 (stereo unspecified)	x	-1	x	x
COC(=O)c1nnn(-c2nonc2N)c1CSc1nnc(N)s1	-1	8	18	-27
CCOC(=O)c1c(NC(=O)CSc2nnc(-c3ccccc3)n2CC)sc(C(C)=O)c1C	12	-8	39	25
Nc1cccc2[nH]c(C(F)(F)F)nc12	-28	2	52*	18
CC(Sc1nnc(-c2ccc(OC(F)F)cc2)n1N)C(=O)NCC1CCCO1 (stereo unspecified)	x	-8	x	x
Nc1ccc(N2CCN(C(=O)c3cccs3)CC2)cc1	15	15	61*	-91
CC(=O)Nc1ccc(NC(=O)c2cc(-c3ccc(C)c(C)c3O)n[nH]2)cc1	x	-4	x	x
CCOc1ccc(OCC)c(NC(=O)CN2CCN(c3ccc(C)cc3C)CC2)c1	-5	-1	18	51*
COC(=O)CCC(=O)Nc1nccs1	0	1	15	-8
O=C1C=Cc2ccccc2/C1=C/c1[nH]c(=O)[nH]c1O	x	-6	60*	-30
NC(=O)c1ccsc1NC(=O)COC(=O)/C=C/c1ccc([N+](=O)[O-])cc1	x	15	79*	46
O=C(Cn1nc(C(=O)O)c2ccccc2c1=O)Nc1ccc2c(c1)C(=O)c1ccccc1C2=O	x	2	80*	75*
Cc1cn(CC2COC(C)(C)O2)c(=O)[nH]c1=O (stereo unspecified)	-3	5	73*	-15
O=C(NCC1CCCO1)c1cc(Br)c(Br)s1 (stereo unspecified)	x	-4	x	x
CN(C)CCN(Cc1ccc(Cl)cc1)c1ccccn1	-1	-3	61*	1
CSc1ccccc1NC(=O)c1cccc(S(=O)(=O)N2CCN(C)CC2)c1	x	-6	x	x
COc1ccccc1N(C)S(=O)(=O)c1ccc(C(=O)N2CCCc3ccccc32)cc1	x	0	x	x
SMILES	Bim-Mcl-1	MCL1-BIM inh	Mcl1-Noxa inh	Mcl1-Bid inh
CSc1nnc(-c2ccncc2)n1/N=C/c1cn(-c2ccccc2)nc1-c1ccc(Cl)cc1	x	-11	5	-19
NS(=O)(=O)c1ccc(NC(=S)NC(=O)/C=C/c2ccco2)cc1	-2	8	89*	32
COc1cc(/C=N/NC(=O)CCOc2ccccc2C)cc(Br)c1O	-1	12	67*	-30
O=C(CN1C(=O)COc2ccccc21)N(Cc1ccc2c(c1)OCO2)CC1CCCO1 (stereo unspecified)	-4	12	-3	100*
CCCc1ccc(S(=O)(=O)N(C)S(=O)(=O)c2ccc(F)cc2)cc1	x	17	x	x
CCc1cc(C(=O)N=Nc2c(O)[nH]c3ccc([N+](=O)[O-])cc23)c2ccccc2n1	-1	38	92*	-48
CCOc1ccccc1N1CCN(CC(=O)Nc2cc(C)on2)CC1	0	10	8	-20
Cc1cc(C=O)c(O)cc1O	x	5	x	x
C=CCSc1nc2c(sc3nc(C)cc(C)c32)c(=O)[nH]1	1	13	57*	-5
CCOC(=O)c1ccccc1NC(=O)Cc1c(C(=O)O)n(C)c2ccccc12	x	11	x	x
COc1cc(NCCCCCCCN)c2ncccc2c1	22	1	32	-23
CC(=O)Cc1nsc(NC(=O)c2ccc(-c3cc(C(F)(F)F)ccc3Cl)o2)n1	-3	5	6	68*
Cc1c2cnn(CC(=O)NCc3ccccn3)c(=O)c2c(C)n1Cc1ccccc1	x	6	x	x
CC1CCc2nc3sc4c(c3c(N)c2C1)CCCC4 (stereo unspecified)	-2	3	31	-51
COc1cc(CN2CCC(C(=O)NC3CCCC3)CC2)cc(Br)c1O	0	7	17	51*
O=C1SC(SCc2ccccc2Cl)=N/C1=C\c1ccc(C(=O)O)cc1	-2	14	80*	-34
CN1C(=O)/C(=C/c2coc3ccc(O)cc3c2=O)SC1=S	x	-12	54*	-5
Cc1ccc2cc(/C=N/NC(=O)c3ccccc3O)c(Cl)nc2c1	10	8	64*	-7
COc1ccccc1/C=C/C=c1\sc2nc(=O)c(Cc3ccccc3)nn2c1=O	x	20	51*	-35
CCNc1ccccc(C(=O)/C=C/c2ccc3c(c2)OCO3)c1=O	1	35	70*	-29
CCc1nnc(NC(=O)CN2CCCC(C)C2)s1 (stereo unspecified)	x	9	x	x
COc1ccc2[nH]c3c(c2c1)CCn1c-3nc2sc(C(=O)Nc3ccccc3)c(C)c2c1=O	0	x	54*	75*
CC1=Nc2ccc(C)cc2/C1=C/c1c(N)n2c(S(=O)(=O)C(C)C)nsc2nc1=O	-2	x	81*	17
CC(=O)Nc1ccc(S(=O)(=O)N(C)Cc2cnn(C)c2)cc1	x	-2	x	x
CC(=O)N1CCc2cc(S(=O)(=O)NC(Cc3ccccc3)C(=O)NC3CCCCCC3)ccc21 (stereo unspecified)	-4	6	103*	99*
SMILES	Bim-Mcl-1	MCL1-BIM inh	Mcl1-Noxa inh	Mcl1-Bid inh
Cc1cc(NC2C3CC4CC(C3)CC2C4)n2ncnc2n1 (stereo unspecified)	10	-34	-4	-4
COc1cc(Br)ccc1C1CC(=O)C(C)C(c2ccc(Br)cc2OC)N1 (stereo unspecified)	x	-2	x	x
Nc1nc2ccccc2nc1N	6	6	14	-1
COC(=O)c1ccc2c(=O)n(CC3CCCO3)c(SCC(=O)Nc3ccc(OC)cc3OC)nc2c1 (stereo unspecified)	x	6	-39	57*
Cc1cc(C)cc(N(C(C)C(=O)N2CCCCC2)S(C)(=O)=O)c1 (stereo unspecified)	7	1	-26	1
O=C(Nc1ccc(Cl)c(Cl)c1)Nc1ccc([N+](=O)[O-])cn1	x	5	53*	36
O=C(Cc1ccc(Br)cc1)Nc1ncc([N+](=O)[O-])s1	x	8	70*	-20
CCOc1ccc(C(C(=O)NCC2CCCO2)N(Cc2cccs2)C(=O)c2snc(C(N)=O)c2N)cc1 (stereo unspecified)	x	-4	x	x
CCOc1ccc(-n2c(SCC(=O)Nc3ccc(CC)cc3)nc3n[nH]c(C)c3c2=N)cc1	2	0	59*	59*
CCOC(=O)C1CCCN(Cc2cccs2)C1 (stereo unspecified)	0	11	15	55*
c1ccc(CN=C2NN=C(c3cc4ccccc4o3)CS2)cc1	0	1	93*	-34
